# Results as given in PubChem BioAssay (NCI).
# Where “and” joins values, the source holds several entries; their conditions need not be identical. Identical values can stand only once. This is part of a sample that, as a whole, favours compounds with a hit. Of some 83,000 tested, about 20% had one in any assay.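 Values shown are percent growth following 48 h exposure of cells in 96-well plates to a single concentration of compound; below 10 was considered active.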 More than one record can exist for a structure, and the calls need not agree. Calls of active or inactive are those of the source.
# How the values were obtained:
# Assay in all cases: NCI-60 one-dose screen, 48 h (100 = growth as untreated, 0 = no growth, -100 = all killed)
# Conditions in all cases: 10 µM
# NCI-H23 lung = tested on: NCI-H23 lung
# NCI-H522 lung = tested on: NCI-H522 lung
# MALME-3M melanoma = tested on: MALME-3M melanoma
# MDA-MB-231 breast = tested on: MDA-MB-231 breast
# M14 melanoma = tested on: M14 melanoma
# SK-MEL-5 melanoma = tested on: SK-MEL-5 melanoma
# UACC-62 melanoma = tested on: UACC-62 melanoma
# LOX IMVI melanoma = tested on: LOX IMVI melanoma
# SK-MEL-28 melanoma = tested on: SK-MEL-28 melanoma
# SR leukemia = tested on: SR leukemia
# OVCAR-8 ovarian = tested on: OVCAR-8 ovarian
# OVCAR-5 ovarian = tested on: OVCAR-5 ovarian
# OVCAR-4 ovarian = tested on: OVCAR-4 ovarian
# SK-OV-3 ovarian = tested on: SK-OV-3 ovarian
# IGROV1 ovarian = tested on: IGROV1 ovarian
# HS 578T breast = tested on: HS 578T breast
# NCI/ADR-RES ovarian = tested on: NCI/ADR-RES ovarian
# T-47D breast = tested on: T-47D breast
# SW-620 colon = tested on: SW-620 colon
# MCF7 breast = tested on: MCF7 breast
Structure (SMILES),growth (NCI-H23 lung),growth (NCI-H522 lung),growth (MALME-3M melanoma),growth (MDA-MB-231 breast),growth (M14 melanoma),growth (SK-MEL-5 melanoma),growth (UACC-62 melanoma),growth (LOX IMVI melanoma),growth (SK-MEL-28 melanoma),growth (SR leukemia),growth (OVCAR-8 ovarian),growth (OVCAR-5 ovarian),growth (OVCAR-4 ovarian),growth (SK-OV-3 ovarian),growth (IGROV1 ovarian),growth (HS 578T breast),growth (NCI/ADR-RES ovarian),growth (T-47D breast),growth (SW-620 colon),growth (MCF7 breast)
COc1cc(C)c(-c2ccc(OC)c(=O)cc2C)c(OC)c1OC,22.3% (inactive) and 106% (inactive),-11.4% (active) and 98.2% (inactive),46.7% (inactive) and 95.3% (inactive),18.3% (inactive) and 99.8% (inactive),4.63% (active) and 101% (inactive),21.7% (inactive) and 99.7% (inactive),30.8% (inactive) and 86.1% (inactive),18% (inactive) and 106% (inactive),47.9% (inactive) and 103% (inactive),9.85% (active) and 89.4% (inactive),5.3% (active) and 100% (inactive),24.6% (inactive) and 98.9% (inactive),70.9% (inactive) and 96.9% (inactive),32.4% (inactive) and 102% (inactive),27.2% (inactive) and 103% (inactive),1.63% (active) and 109% (inactive),-11.5% (active) and 107% (inactive),61% (inactive) and 137% (inactive),19.6% (inactive) and 104% (inactive),14.8% (inactive) and 91.5% (inactive)
CC1=C2C(=C[C@@](C)(C=O)[C@@H]2O)C(=O)[C@](C)(O)C12CC2,-24% (active),12.9% (inactive),-32.6% (active),14% (inactive),2% (active),-79.5% (active),-48.5% (active),2.16% (active),-8.99% (active),14.5% (inactive),14.1% (inactive),6.05% (active),19.3% (inactive),11.1% (inactive),9.24% (active),33.5% (inactive),1.41% (active),11.7% (inactive),10.1% (inactive),3.05% (active)
COc1cc2c(cc1OC)[C@@H]1N(CC2)C(=O)c2ccccc2[C@@]1(C)C(=O)O,102% (inactive),99.8% (inactive),64.6% (inactive),101% (inactive),,101% (inactive),95.8% (inactive),105% (inactive),113% (inactive),117% (inactive),104% (inactive),106% (inactive),105% (inactive),113% (inactive),106% (inactive),108% (inactive),106% (inactive),116% (inactive),109% (inactive),97.4% (inactive)
CC(=O)O[C@@H]1C[C@H]2O[C@@H]3C=C(C)CC[C@]3(C)[C@]1(C)[C@]21CO1,7.96% (active),2.05% (active),5.52% (active),4.27% (active),-45.9% (active),-50.9% (active),2.75% (active),-41.5% (active),-1.27% (active),0.874% (active),8.44% (active),84.3% (inactive),-1.86% (active),18.1% (inactive),22.8% (inactive),22.7% (inactive),14.6% (inactive),-2.72% (active),7.09% (active),3.89% (active)
CC1=C[C@H]2O[C@@H]3C[C@H]4OC(=O)/C=C\C=C\[C@H]([C@@H](C)O)OCC[C@@H](C)[C@H](O)C(=O)OC[C@@]2(CC1)[C@]4(C)[C@]31CO1,-36.6% (active),-43.4% (active),-67.9% (active),-25.2% (active),-76% (active),-90.2% (active),-66.6% (active),-79% (active),-49.1% (active),-10.5% (active),-12.8% (active),-16.8% (active),-19% (active),-18.6% (active),-13.4% (active),-6.56% (active),-24.9% (active),-19% (active),0.381% (active),-7.85% (active)
N#Cc1nc(-c2ccccc2)oc1N1CCC(S(=O)(=O)F)CC1,99.2% (inactive),93.9% (inactive),98.9% (inactive),98.7% (inactive),106% (inactive),96.3% (inactive),98.1% (inactive),104% (inactive),104% (inactive),83.4% (inactive),94.3% (inactive),104% (inactive),101% (inactive),107% (inactive),103% (inactive),98.5% (inactive),104% (inactive),106% (inactive),103% (inactive),98.2% (inactive)
